Consider 46 sequences from the supplement of paper PMC11417369.

Whole data set: some 25,000 sequences, median “ln(normalized median fluorescence intensity)” near 6.7, cut for the highest 2% near 10. Shown is part of a subset that was picked to be rich in the highest values.

This experiment relates to PfHDP1 homeodomain (GST-tagged). As to the kind of experiment: gcPBM binding intensity (ln(normalized median fluorescence intensity)); higher = stronger DNA binding. Put shortly:
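The binding buffer was 1× PBS containing 1% milk, 0.2 mg/ml BSA, 0.5% salmon testes DNA and 0.03% Triton X-100. In it, GST-tagged P. falciparum DNA-binding domains expressed in E. coli were applied for 1 h to an Agilent 4 × 180k array of primer-extended double-stranded 36-bp intergenic genomic probes plus negative controls. Binding intensity, read with Alexa488 anti-GST antibody and a 488 nm scan, is the highest Masliner-normalised natural-log median intensity across replicate spots of either probe orientation.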
Consider “GGAACTTATTTTTATACACACATATGTGCATATTAT [CACACA_site629]”, for which the “gcPBM binding intensity (ln)” value was 10.8.
Consider ATATATATATATATTGTGCACAAAAAAAAATAAGCA, for which the “gcPBM binding intensity (ln)” value worked out at 10.7.
As to “TATATAAATGGACACACACACACCTTATAATTATTA [CACACA_site6093]”, the “gcPBM binding intensity (ln)” value was determined as 6.85.
As for “TATATAAAGATATATACACACAAAAAAAAAAAAAAA [CACACA_site6778]”, the figure is 6.32; as for “TTTTATTTAACTCATAATTTTTTAAAAAACAATTAT [XGTACX_negctrl_site19]”, 6.37; as for “ATGTGTATATATTATTGTACATATATATATATATAT [XGTACX_site4627]”, 9.24.
With “ATATAAAGGTTTATTAGTACACATTAGAATACTTTT [XGTACX_site4492]”, the “gcPBM binding intensity (ln)” value was 6.22.
“TTATATGCACTTTTTGCACACGTATGAATAACAAAA [CACACA_site1811]”: the “gcPBM binding intensity (ln)” value worked out at 11.5.
In the case of “CCATTTGATAATAATGCACACCACATATATTTATAT [CACACA_site9002]”, the “gcPBM binding intensity (ln)” value turned out to be 10.1.
Then “TTATTATGTATATATGCACACAATACCCAAAACAAC [CACACA_site80]”, with 9.84.
Consider “ATAATGTATATTATTGCACACATATATAAAATTATG [CACACA_site8280]”, for which the “gcPBM binding intensity (ln)” value was found to be 10.5.
“ATGTCTACAGTTTTTGCACACATATAAATAAAAAAA [CACACA_site3600]”: the “gcPBM binding intensity (ln)” value is 10.3.
“TTTTATGATAATTTTGCACACACTTAGGAAAAATTA [CACACA_site1556]”: the “gcPBM binding intensity (ln)” value came out at 10.4.
Turning to “ATTTTCTTTCTATGCACACGCACGTATTTGCACCCA [CACACA_site3350]”, the “gcPBM binding intensity (ln)” value turned out to be 10.9.
“CACTGTAAATAGAAAGTGCAAAAATTGTAAATAAAA [GTGCAC_site9980]”: the “gcPBM binding intensity (ln)” value was 9.
For “CATACATATATTATTGCACACATATAAAATACCCCC [CACACA_site9292]”, the “gcPBM binding intensity (ln)” value amounted to 10.4.
For “TATATATATATGTGCACACATAAAGATATTATTTTT [CACACA_site3733]”, the “gcPBM binding intensity (ln)” value was 10.1.
With “CCTAGAAAAAAGAACTGTACATATATATATAAATAT [XGTACX_site1680]”, the “gcPBM binding intensity (ln)” value was determined as 6.65.
Then “AATTTAATATAATGCACACATAAAAAAAAAATCAAA [CACACA_site1]”, with 9.95; and “AAAAAAAAAAGACATGCATACGCTAATTTTTAGTTG [TGCATGCA_site300]”, with 5.98; and “TAATATAATATATGCACACAAATATGTATATATGTG [CACACA_site2134]”, with 9.77.
Regarding “CTTTCTTATTTGAACGCATGCATTTGTACCTTTTAT [TGCATGCA_site671]”, the “gcPBM binding intensity (ln)” value was found to be 6.85.
With “CACACCATATAATATATATATATGTATATATTTATA [CACACA_negctrl_site397]”, the “gcPBM binding intensity (ln)” value amounted to 6.58.
As to “ATGTTTTTTATTCTTCGTACGTATGAACGATAGTGT [XGTACX_site4225]”, the “gcPBM binding intensity (ln)” value was found to be 6.71.
As for “AAAAAAAAAAAAAACACACACAAATTTAATATATAT [CACACA_site1695]”, the “gcPBM binding intensity (ln)” value amounted to 6.64.
As to “TACGTAAATTCTAATACACACTATAGGATATTCTGC [CACACA_site7248]”, the “gcPBM binding intensity (ln)” value is 6.41.
Then “CATATAAATACATGCACACAAAAATATCAATACATT [CACACA_site2392]”, with 8.76; and “TTATGGTGCATGAAATCACACATTGATATATATGCT [CACACA_site5352]”, with 8.81.
In the case of “AAAAAAAAAAAAAGGTGTACATGCAAAATAAATTCT [XGTACX_site4592]”, the “gcPBM binding intensity (ln)” value is 6.48.
As for “TTATATTAAAAAAGATGTACGTTTAGGAAAAATATA [XGTACX_site7456]”, the figure is 6.53; as for “ATATATATATATAGTGCACACATATAAAATATATAT [CACACA_site8884]”, 10.3.
With “TTTTATAATATTTAAAGTACATTCTAAAAATATAAT [XGTACX_site8033]”, the “gcPBM binding intensity (ln)” value turned out to be 6.01.
Then “ATTAAAAAAAAAAAAAAAAAAAAAAAAAAAAAAAAA [CACACA_negctrl_site1060]”, with 6.3; and “TTATGAAAATATTTTTTTCGTTTGATGTATATGTTT [CACACA_negctrl_site1556]”, with 6.22.
Consider “TATGTGCACCCATGTACATGCGGACATATGTTATAT [TGCATGCA_site383]”, for which the “gcPBM binding intensity (ln)” value was found to be 10.6.
Turning to “TTATGATAACTTTGCACACACTTAGGAAAAGTTATG [CACACA_site6836]”, the “gcPBM binding intensity (ln)” value was determined as 10.6.
On to “TTTATTTTATCATTTGCACACGCACCCCCACATAAA [CACACA_site8007]”, for which the “gcPBM binding intensity (ln)” value amounted to 10.2.
Regarding “TACAGATATTATTGCACACATATAAAATACCCCCAA [CACACA_site6014]”, the “gcPBM binding intensity (ln)” value came out at 10.4.
As for “TAGACAAAATATAATGCACACTATTATTTTTATTTA [CACACA_site5508]”, the figure is 10.4; as for “AGTAATAGTTTGTGCACACTCAAGTATATCATATAT [CACACA_site4034]”, 11.2.
Consider “ACAAGTATTCCTTTTGCACACCTTTCTGCACCTTAT [CACACA_site3873]”, for which the “gcPBM binding intensity (ln)” value was 11.1.
As for “AATGCTATCATTAATGCACACATTTAAAATTAATAT [CACACA_site3548]”, the figure is 10; as for “AACCATAAATAATTATGTACTAAAAAAAATATATAT [XGTACX_site3415]”, 6.7; as for “ATTTTTTAAAAAGTAACACACACTCTTATATATAAT [CACACA_site9206]”, 6.64.
Then “TATATAACCGAGTGCACACACAAAAAAAAAGTGAAC [CACACA_site6806]”, with 10.8; and “TTATTTACTTATTGCACACATATAAAATATATTTAT [CACACA_site3101]”, with 10.7.
